Eight compounds from PubChem BioAssay (NCATS) can be followed below.

For assay [1], the target named is Lysosomal acid glucosylceramidase (Homo sapiens) (UniProt P04062). Kind of assay: Glucocerebrosidase-p2 (AID 348; in the data active means potency below about 10 µM; further: potency means the concentration at half of the fitted maximal effect). The note with it: purified GBA, blue fluorogenic substrate, 40 min. The gist of the method: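 Normal human glucocerebrosidase (0.2 nM) with blue fluorogenic substrate (80 uM final) in citrate/phosphate pH 5.9 with 10mM sodium taurocholate, 0.01% tween-20; 40 min RT, NaOH/glycine stop; fluorescence Ex 365/Em 440; AC50 from a titration from 0.6 nM upwards.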

A short description of assay [2]: AP1 Signaling Pathway (AID 357).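 Further: ME-180 reporter cells stimulated with EGF at its EC50 level; on the % scale 0 is the no-effect control and ±100 the full control effect.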 As to conditions: ME-180 AP-1-bla reporter, EGF-induced, beta-lactamase ratio, 5 h; at 7.69 µM (top of the series) unless noted. The essentials:
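First, ME-180 AP-1-bla cells were cultured overnight at 37 °C in low-serum Opti-MEM. Next, titrated compounds with EC50 EGF were incubated 5 hours. Finally, CCF4 was added for 2.5 hours and the 460/530 nm ratio recorded.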

For assay [3], the target named is Cytochrome P450 1A2 (Homo sapiens) (UniProt P05177). Kind of assay: p450-cyp1a2 (AID 410; calls by dose curve; further: potency means the concentration at half of the fitted maximal effect). As to conditions: recombinant CYP1A2, luciferin-ME demethylation, luminescence; series mostly up to 11.4 µM. The essentials:
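O-Demethylation of luciferin 6' methyl ether by human CYP1A2 is monitored as luciferase luminescence. Substrate sits at Km (100uM); enzyme is 20nM. Values are scaled to 57 uM furafylline as maximal inhibition.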

Assay [4] in a line: NFAT Signaling Pathway (AID 444).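 Further: carbachol stimulus at about its EC50 of 1 µM final; on the % scale 0 is the no-effect control and ±100 the full control effect.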 The note with it: Jurkat NFAT-bla M1, carbachol, beta-lactamase ratio, 5 h; at 7.69 µM (top of the series) unless noted. The essentials: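 Jurkat cells carrying an NFAT-driven β-lactamase reporter and co-transfected muscarinic M1 receptor were treated with compound plus carbachol (1 uM final, an EC50 level) for 5 h at 37 °C. CCF4 loading followed for 1 h at RT; 460/530 nm ratio gave %activity.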

Assay [5] is described as follows: Stat Signaling Pathway (AID 446).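 Further: ME-180 cervical cancer cells given 40 pM IL-6 alongside compound; SIE-controlled beta-lactamase reporter measured as 460/530 nm FRET emission ratio; on the % scale 0 is the no-effect control and ±100 the full control effect.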 As to conditions: ME-180 (cervical carcinoma) SIE beta-lactamase reporter, IL-6 stimulated, 5 h; at 7.69 µM (top of the series) unless noted. The gist of the method: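 Normalization used AC90 stimulation (300 pM IL-6) and AC90 inhibition (125 nM pan-JAK inhibitor at 40 pM IL-6). The underlying signal is SIE-driven beta-lactamase in ME-180 cells after 5 h IL-6 exposure with compound.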

Assay [6] concerns the target Glucocorticoid receptor (Homo sapiens) (UniProt P04150). Put plainly: GR-EFC Redistribution (AID 451; calls by dose curve; further: potency means the concentration at half of the fitted maximal effect). As to conditions: CHO-K1 GR-EFC translocation, beta-gal luminescence, 2 h. The essentials: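 CHO-K1 cells stably expressing nuclear-localized β-gal enzyme acceptor and GR fused C-terminally to the enzyme donor fragment; ligand-driven nuclear translocation restores β-gal by complementation. Compounds titrated up to 46 uM final, 2 h at 37 °C; luminescence read.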

In assay [7] the target is Mitogen-activated protein kinase 10 (Mus musculus) (UniProt Q61831). Put plainly: JNK3 AlphaScreen Assay (AID 530).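 Further: kinase came from lysate of stimulated human HepG2 cells; on the % scale 0 is the no-effect control and ±100 the full control effect.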 The note with it: JNK3 lysate, c-Jun phosphorylation; series mostly up to 11.4 µM. The gist of the method: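 Phosphorylation of biotinylated GST-cJun(1-79) at Ser73 is measured by AlphaScreen proximity luminescence. Enzyme is JNK3 in HepG2 lysates activated with interleukin-1beta and tumor necrosis factor alpha; ATP is 10 uM final.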

Assay [8] concerns the target 3',5'-cyclic-AMP phosphodiesterase 4B (Homo sapiens) (UniProt Q07343). Kind of assay: qHTS Assay for Inhibitors of PDE-IV (AID 607; active means well fitted activation curve with a large enough effect in the main read-out, with a control signal flat, not every such curve was filed as active; further: % of control where 0% means no effect). As to conditions: HEK293 ACTOne CNG channel cells, membrane potential fluorescence; series mostly up to 22.9 µM. The gist of the method: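 HEK293 ACTOne cells with CNG channel (1000/well), endogenous PDE4; membrane potential dye, compounds up to 22.9 uM final. Fluorescence Ex 535/Em 590; RO 20-1724 (100 uM final) as reference.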
For orientation: qHTS replaces the single test concentration by a dilution series.

Assay [9] deals with Glucocorticoid receptor (Homo sapiens) (UniProt P04150). Kind of assay: GR-GFP Redistribution (AID 450;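 active means compounds whose dose series gives a full or clear partial fitted curve of increased nuclear translocation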; further: potency means the concentration at half of the fitted maximal effect). The note with it: U2OS GR-GFP nuclear translocation, laser cytometry, 2 h.
Assay [10] addresses Cytochrome P450 3A4 (Homo sapiens) (UniProt P08684). Put plainly: qHTS Assay for Activators of Cytochrome P450 3A4 (AID 885; active means well fitted curve in the direction sought with a large enough effect; an effect the other way counts as inactive or inconclusive; further: nearly all actives have a fitted effect of over 65% in size). As to conditions: recombinant CYP3A4, Luciferin-PPXE luminescence, 60 min; series mostly up to 11.4 µM. The essentials: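 Human CYP3A4 dealkylates Luciferin-PPXE to luciferin, which luciferase detection converts to light. Substrate was at its KM (25uM), buffer 200mM KPO4, reaction 60 min at RT.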

For assay [11], the target named is Cytochrome P450 2C19 (Homo sapiens) (UniProt P33261). Put plainly: qHTS Assay for Inhibitors and Substrates of Cytochrome P450 2C19 (AID 899; active means well fitted curve in the direction sought with a large enough effect; an effect the other way counts as inactive or inconclusive; further: nearly all actives have a fitted effect of over 60% in size; further: potency means the concentration at half of the fitted maximal effect). As to conditions: recombinant CYP2C19, luciferin-H EGE luminescence; series mostly up to 11.4 µM. The gist of the method:
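In 50mM KPO4, the reaction held 5nM enzyme and KM-level (10uM) Luciferin-H EGE; it ran 60 min at 37C after NADPH regeneration and a 10 min compound preincubation. Luminescence values were scaled to 57uM ketoconazole as complete inhibition.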

The target of assay [12] is Cytochrome P450 2C9 (Homo sapiens) (UniProt P11712). Kind of assay: qHTS Assay for Inhibitors and Substrates of Cytochrome P450 2C9 (AID 883; active means well fitted curve in the direction sought with a large enough effect; an effect the other way counts as inactive or inconclusive; further: potency means the concentration at half of the fitted maximal effect; nearly all actives have a fitted effect of over 60% in size). The note with it: recombinant CYP2C9, luciferin-H luminescence, 60 min; series mostly up to 11.4 µM. The gist of the method:
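CYP2C9 deoxyluciferin hydroxylation, 37C, 60 min with NADPH regeneration; 10nM enzyme, 100uM Luciferin-H (KM). Glo detection reagent stopped reaction; luminescence normalized to sulphaphenazole (57uM) full inhibition.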

The target of assay [13] is Cytochrome P450 3A4 (Homo sapiens) (UniProt P08684). Put plainly: qHTS Assay for Inhibitors and Substrates of Cytochrome P450 3A4 (AID 884; active means well fitted curve in the direction sought with a large enough effect; an effect the other way counts as inactive or inconclusive; further: potency means the concentration at half of the fitted maximal effect; nearly all actives have a fitted effect of over 50% in size). As to conditions: recombinant CYP3A4, Luciferin-PPXE luminescence; series mostly up to 57.1 µM. The essentials: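 Luminescent readout of luciferin produced by CYP3A4 (20 nM) dealkylation of Luciferin-PPXE, 25 uM (its KM). NADPH-driven reaction ran 60 min at RT after 10 min compound preincubation; data scaled to 57 uM ketoconazole as 100% inhibition.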

A number with no mark means an inactive call. Inconclusive results are not listed. Active and inactive are the calls of the source. Unless noted, the call rests on the fitted dose curve; in most records, active means well fitted curve in either direction with a large enough effect (not every such curve was filed as active); inconclusive means small, poorly fitted or top-dose-only effect, or another doubt; inactive means flat fitted curve, though single readings scatter.

Chain of Cytochrome P450 3A4 (Homo sapiens) (P08684 whole entry, looked up): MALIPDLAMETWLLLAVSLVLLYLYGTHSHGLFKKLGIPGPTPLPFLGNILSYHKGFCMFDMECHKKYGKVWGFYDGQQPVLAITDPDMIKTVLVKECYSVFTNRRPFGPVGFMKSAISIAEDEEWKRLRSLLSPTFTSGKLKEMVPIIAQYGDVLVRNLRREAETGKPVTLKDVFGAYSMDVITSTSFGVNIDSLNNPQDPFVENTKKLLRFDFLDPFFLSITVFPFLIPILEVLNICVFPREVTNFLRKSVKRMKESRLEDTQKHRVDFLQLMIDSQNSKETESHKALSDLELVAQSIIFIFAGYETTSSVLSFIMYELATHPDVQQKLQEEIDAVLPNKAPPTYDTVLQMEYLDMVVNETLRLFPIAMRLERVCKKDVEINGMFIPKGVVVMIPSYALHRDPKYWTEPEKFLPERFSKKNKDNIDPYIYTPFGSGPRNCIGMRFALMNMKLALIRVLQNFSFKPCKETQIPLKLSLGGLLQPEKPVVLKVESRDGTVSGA
Chain of 3',5'-cyclic-AMP phosphodiesterase 4B (Homo sapiens) (Q07343 whole entry, looked up): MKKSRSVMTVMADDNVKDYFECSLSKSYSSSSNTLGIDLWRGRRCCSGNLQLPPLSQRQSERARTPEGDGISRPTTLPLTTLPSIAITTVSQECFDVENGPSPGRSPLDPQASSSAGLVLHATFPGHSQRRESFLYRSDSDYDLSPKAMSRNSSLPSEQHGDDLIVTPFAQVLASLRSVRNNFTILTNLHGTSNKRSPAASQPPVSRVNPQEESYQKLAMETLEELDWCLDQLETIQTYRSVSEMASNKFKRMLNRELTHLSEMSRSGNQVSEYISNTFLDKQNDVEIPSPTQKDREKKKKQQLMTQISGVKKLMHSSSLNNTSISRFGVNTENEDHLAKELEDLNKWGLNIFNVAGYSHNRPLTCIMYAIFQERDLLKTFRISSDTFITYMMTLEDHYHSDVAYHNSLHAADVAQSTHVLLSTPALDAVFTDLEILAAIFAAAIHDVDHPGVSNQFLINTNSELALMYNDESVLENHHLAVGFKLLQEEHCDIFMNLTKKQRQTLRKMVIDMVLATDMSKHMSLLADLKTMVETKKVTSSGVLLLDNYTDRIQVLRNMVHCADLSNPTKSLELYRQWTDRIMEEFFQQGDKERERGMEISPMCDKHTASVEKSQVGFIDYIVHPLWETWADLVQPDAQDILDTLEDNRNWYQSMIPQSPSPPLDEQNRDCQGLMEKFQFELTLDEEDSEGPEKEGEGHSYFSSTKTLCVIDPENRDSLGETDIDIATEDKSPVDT
Chain of Cytochrome P450 1A2 (Homo sapiens) (P05177 whole entry, looked up): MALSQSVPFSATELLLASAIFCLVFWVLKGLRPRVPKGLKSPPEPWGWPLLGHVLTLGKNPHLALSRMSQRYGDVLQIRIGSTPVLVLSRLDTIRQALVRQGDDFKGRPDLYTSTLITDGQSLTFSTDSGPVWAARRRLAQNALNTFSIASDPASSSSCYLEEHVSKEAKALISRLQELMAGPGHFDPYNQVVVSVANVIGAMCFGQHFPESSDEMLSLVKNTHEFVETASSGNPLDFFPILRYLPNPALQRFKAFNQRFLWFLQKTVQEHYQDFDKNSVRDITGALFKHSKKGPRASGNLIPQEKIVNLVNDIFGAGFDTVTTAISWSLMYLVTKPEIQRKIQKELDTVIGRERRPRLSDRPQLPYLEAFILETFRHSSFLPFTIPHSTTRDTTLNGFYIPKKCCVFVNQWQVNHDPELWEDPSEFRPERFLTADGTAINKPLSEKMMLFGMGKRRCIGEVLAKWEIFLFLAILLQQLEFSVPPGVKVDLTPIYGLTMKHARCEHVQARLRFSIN
Chain of Lysosomal acid glucosylceramidase (Homo sapiens) (P04062 whole entry, looked up): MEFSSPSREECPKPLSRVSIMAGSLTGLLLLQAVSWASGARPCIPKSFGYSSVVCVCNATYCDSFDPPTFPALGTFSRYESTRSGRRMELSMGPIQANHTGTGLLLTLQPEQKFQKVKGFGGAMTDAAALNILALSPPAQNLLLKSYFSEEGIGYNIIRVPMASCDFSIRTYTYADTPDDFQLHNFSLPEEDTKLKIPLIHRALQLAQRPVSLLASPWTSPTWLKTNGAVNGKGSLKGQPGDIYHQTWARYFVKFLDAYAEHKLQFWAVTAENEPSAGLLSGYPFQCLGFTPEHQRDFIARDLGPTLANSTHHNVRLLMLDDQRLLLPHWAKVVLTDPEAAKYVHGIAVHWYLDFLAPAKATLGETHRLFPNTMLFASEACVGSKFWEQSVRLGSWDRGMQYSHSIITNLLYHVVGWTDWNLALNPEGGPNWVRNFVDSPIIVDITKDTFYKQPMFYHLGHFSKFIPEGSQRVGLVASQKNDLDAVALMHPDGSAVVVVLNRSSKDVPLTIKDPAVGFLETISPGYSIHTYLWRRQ
Chain of Glucocorticoid receptor (Homo sapiens) (P04150 whole entry, looked up, the tested form may be a part): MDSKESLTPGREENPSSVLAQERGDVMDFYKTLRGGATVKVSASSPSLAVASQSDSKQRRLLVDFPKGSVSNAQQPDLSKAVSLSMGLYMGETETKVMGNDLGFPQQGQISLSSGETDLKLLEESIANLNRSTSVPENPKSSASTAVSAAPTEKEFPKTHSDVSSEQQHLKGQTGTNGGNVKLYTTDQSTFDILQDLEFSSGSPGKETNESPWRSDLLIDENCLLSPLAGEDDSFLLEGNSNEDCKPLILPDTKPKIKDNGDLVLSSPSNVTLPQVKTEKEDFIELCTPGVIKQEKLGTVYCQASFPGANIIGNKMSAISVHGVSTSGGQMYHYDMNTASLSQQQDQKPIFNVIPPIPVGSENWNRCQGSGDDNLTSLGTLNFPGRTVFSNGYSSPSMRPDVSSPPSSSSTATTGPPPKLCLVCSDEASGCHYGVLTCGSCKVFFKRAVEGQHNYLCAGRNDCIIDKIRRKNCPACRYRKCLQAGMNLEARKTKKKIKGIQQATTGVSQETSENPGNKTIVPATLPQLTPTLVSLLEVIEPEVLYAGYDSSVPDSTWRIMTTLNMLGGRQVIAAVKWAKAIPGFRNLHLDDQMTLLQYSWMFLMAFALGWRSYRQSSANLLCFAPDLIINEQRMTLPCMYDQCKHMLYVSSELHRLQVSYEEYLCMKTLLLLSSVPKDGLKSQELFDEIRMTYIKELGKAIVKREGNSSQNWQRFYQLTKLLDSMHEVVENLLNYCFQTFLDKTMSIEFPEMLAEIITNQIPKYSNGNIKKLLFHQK
Chain of Cytochrome P450 2C19 (Homo sapiens) (P33261 whole entry, looked up): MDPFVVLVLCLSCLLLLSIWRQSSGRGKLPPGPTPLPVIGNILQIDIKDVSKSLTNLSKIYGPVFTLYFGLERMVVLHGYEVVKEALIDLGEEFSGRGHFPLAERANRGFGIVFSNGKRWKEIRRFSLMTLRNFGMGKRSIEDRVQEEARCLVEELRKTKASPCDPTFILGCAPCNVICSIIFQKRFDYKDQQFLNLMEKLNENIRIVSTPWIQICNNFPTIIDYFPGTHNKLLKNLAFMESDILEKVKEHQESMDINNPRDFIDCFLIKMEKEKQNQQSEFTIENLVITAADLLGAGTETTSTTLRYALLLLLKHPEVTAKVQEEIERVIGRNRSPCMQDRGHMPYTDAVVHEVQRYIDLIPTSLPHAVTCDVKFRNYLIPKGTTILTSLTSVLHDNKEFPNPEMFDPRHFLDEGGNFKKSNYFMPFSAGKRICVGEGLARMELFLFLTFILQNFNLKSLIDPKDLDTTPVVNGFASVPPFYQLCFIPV
Chain of Cytochrome P450 2C9 (Homo sapiens) (P11712 whole entry, looked up): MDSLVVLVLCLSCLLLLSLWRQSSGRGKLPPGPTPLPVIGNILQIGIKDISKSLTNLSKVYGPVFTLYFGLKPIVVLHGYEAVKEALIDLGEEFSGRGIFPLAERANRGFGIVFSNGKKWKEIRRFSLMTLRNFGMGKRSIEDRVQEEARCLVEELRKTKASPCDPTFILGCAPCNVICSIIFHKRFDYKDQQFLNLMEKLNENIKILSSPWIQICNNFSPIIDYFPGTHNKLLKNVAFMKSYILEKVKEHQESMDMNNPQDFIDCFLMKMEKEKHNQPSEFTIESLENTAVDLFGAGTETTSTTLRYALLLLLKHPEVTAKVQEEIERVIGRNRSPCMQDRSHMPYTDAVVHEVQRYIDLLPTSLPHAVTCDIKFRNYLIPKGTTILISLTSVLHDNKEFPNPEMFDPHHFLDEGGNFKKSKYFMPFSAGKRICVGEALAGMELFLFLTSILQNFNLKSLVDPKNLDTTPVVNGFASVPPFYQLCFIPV

Take `COc1cccc2c1C(=O)c1c(O)c3c(c(O)c1C2=O)C[C@@](O)(C(=O)CO)C[C@H]3O[C@H]1C[C@@H](N)[C@H](O)[C@@H](C)O1.[W]`: the figures for the Potency in [1] and in assay [6] were > 11.4 µM and > 9.22 µM, respectively. For the same compound, the activity change, negative = inhibition in [2] was 0.391%; in assay [4] it was -27.2%. The Potency result in [3], in assay [7] and in [8] was “inactive” throughout. The activity, negative = inhibition in assay [5] was 14.9%.

Turning to `COc1cc(N=C(N)N=C(N)N)c2ncccc2c1`, the Potency in assay [1] is > 11.4 µM; in assay [3] it was 0.398 µM (active); in [6], > 9.22 µM. Further, the activity change, negative = inhibition in assay [2] is -8.09%; in assay [4], 3.48%. The activity, negative = inhibition in [5] was -1.33%. For the same compound, the Potency result in assay [7] and in assay [8] was “inactive” each time.

For `COc1cc(C2SCCCCCCCCCCSC(c3ccc(O)c(OC)c3)SCCCCCCCCCCS2)ccc1O` (configuration not stated), the figures for the Potency in [1] and in assay [9] were > 11.4 µM and > 46 µM, respectively. The activity change, negative = inhibition in assay [2] is -0.286%; in assay [3], -6.9% [at 2.29 µM]; in assay [4], 19.7%. Also, the activity, negative = inhibition in [5] was 9.48%. Moreover, the Potency result in assay [7] and in assay [8] was “inactive” throughout.

As to `Cc1ccc(-c2nnc(-c3ccc4ccccc4c3)o2)cc1`, the Potency in assay [1] was > 11.4 µM; in assay [3] it was 0.631 µM (active); in assay [6], > 9.22 µM. The results for the activity change, negative = inhibition in assay [2] and in assay [4] were 13.5% and -21%, respectively. Further, the activity, negative = inhibition in assay [5] is 14.3%. The Potency result in assay [7], in [8] and in assay [10] was “inactive” each time.

Consider `O=C(O)CS(=O)c1ccc2c3c(cccc13)C(=O)c1ccccc1-2` (configuration not stated), for which the values for the Potency in [1], in assay [3] and in [6] were > 11.4 µM, 0.0631 µM (active) and > 9.22 µM, respectively. Also, the activity change, negative = inhibition was -22.7% in assay [2] and -13.9% in assay [4]. The activity, negative = inhibition in assay [5] was 1.69%. For the same compound, the Potency entry in assay [7], in assay [8] and in assay [10] was “inactive” throughout.

As to `O=S(=O)(c1ccccc1)N1CCC[C@@]2(CCN(Cc3ccccc3)C2)C1`, the Potency in assay [1] is > 11.4 µM; in assay [3], 20 µM (active); in assay [6] it was > 46 µM. Moreover, the activity change, negative = inhibition in assay [2] was 6.44%; in assay [4], -28.9%. The activity, negative = inhibition in assay [5] is -5.04%. Moreover, the Potency result in [7], in assay [8] and in assay [10] was “inactive” each time.

As to `Cc1ccc(S(=O)(=O)N[C@H](CN)C(=O)O)cc1`, the Potency in assay [1] is > 11.4 µM; in assay [9], > 46 µM; in assay [6] it was > 9.22 µM. Further, the values for the activity change, negative = inhibition in assay [2], in assay [3] and in assay [4] were 10.5%, -18.5% [at 2.29 µM] and 3.21%, respectively. Further, the activity, negative = inhibition in assay [5] is 8.31%. Further, the Potency result in [8] and in [11] was “inactive” throughout.

For `c1cc(CSSCc2ccncc2)ccn1`, the Potency in [1] is > 11.4 µM; in [3], 2 µM (active); in assay [9], > 46 µM; in assay [12], 1.58 µM (active); in assay [13], 2.51 µM (active); in assay [11], 1.26 µM (active). The figures for the activity change, negative = inhibition in [2] and in assay [4] were -3.12% and 12.2%, respectively. Also, in assay [5], the activity, negative = inhibition was -6.55%. In addition, the Potency entry in assay [7], in [8] and in assay [10] was “inactive” each time.
